This note sets out measurements from PubChem BioAssay (Tox21).

Where “and” joins values, the source holds several entries; their conditions need not be identical. Identical values can stand only once. Records with an inconclusive call do not appear. A call without a number means that no potency is given here. Calls of active or inactive are those of the source. The call rests on the fitted dose curve; in most records, active means well fitted cell-killing curve with a large enough effect in the repeat runs; inconclusive means weak or mixed curves, or effect the other way; inactive means flat fitted curve, though single readings scatter.
Potency means the concentration at half of the fitted maximal effect.

The assay is described as follows: qHTS assay to identify small molecule agonists of the constitutive androstane receptor (CAR) signaling pathway - cell viability counter screen (AID 1224836). Further: nearly all actives have a fitted effect of over 45% in size. Conditions: HepG2-CYP2B6-hCAR viability, CellTiter-Fluor, 23 h, PK11195 added to every well; series mostly up to 92.4 µM. The text has this:
U.S. Tox21 Program National Center for Advancing Translational Sciences [NCATS] NIH Chemical Genomics Center [NCGC] U.S. Environmental Protection Agency [EPA] National Institutes of Environmental Health Sciences [NIEHS] National Toxicology Program [NTP] U.S. Food and Drug Administration [FDA] Tox21 Assay Overview: The constitutive androstane receptor (CAR) is a nuclear receptor which regulates multiple drug metabolizing enzymes (DMEs) and transporters. Activating CAR will generally increase the transcription and subsequent translation of CYP2B6 and CYP3A4. These two DMEs represent about 50% of the drug metabolizing potential in the body. […] Recently, there have also been studies performed indicating CARs role in energy metabolism and cancer therapy. Therefore, inducing CARs activity could have a potential effect on diabetes and cancer. Identifying environmental toxins and compounds which modulate CAR, through the use of the Tox21 10K compound collection, will be an important step in determining the toxicity and potential therapeutic effects these factors will have on the human body. To differentiate true CAR agonists from cytotoxic substances, the assay is multiplexed with a cell viability assay.
Tox21 Assay Protocol Summary: A double-stable (hCAR and CYP2B6-2.2kb) transfected cell line, derived from human hepatoma (HepG2) cells, was utilized for the duration of the quantitative high-throughput screens. The HepG2-CYP2B6-hCAR cells were dispensed at 2500 cells/4 uL/well in 1536-well white solid bottom plates using a Multidrop Combi. After the assay plates were incubated at 37 C/5% CO2 for 4 hrs, 23 nL of compounds at 15 concentrations (from 5-48 columns) or positive control (from 1 to 4 columns) were transferred to the assay plates using a Pintool station. One uL of PK11195 (final concentration = 0.75 uM) was added, using a Flying Reagent Dispenser, inside each well. After a 23 hr incubation period at 37 C/5% CO2, 1 uL of CellTiter-Fluor reagent was added into each well of the assay plates using a Flying Reagent Dispenser. The fluorescence intensity in the plates was then measured using a ViewLux plate reader.
A general note: qHTS replaces the single test concentration by a dilution series.
For the compound `COP(=S)(OC)SCn1nnc2ccccc2c1=O`, the Potency result was “inactive”. For the compound `CSc1nc(NC(C)C)nc(NC(C)C)n1`, the Potency entry is “inactive”. As for `Cc1ccc(N=CN(C)C=Nc2ccc(C)cc2C)c(C)c1`, the entry is “inactive”; as for `O=NN1CCOCC1`, “inactive”; as for `Cc1cccc(N=Nc2ccc(N(C)C)cc2)c1`, 78.3 µM (active). With `CC1CC(=O)O1` (stereo not given) the entry was “inactive”; with `O=C1C(Cl)=C(Cl)C(=O)c2ccccc21`, “inactive”; with `Cn1c(-c2ccccc2)cc(-c2ccccc2)[n+]1C`, “inactive”.

For `C=CC(Cl)CCl` (stereo not given), the Potency entry was “inactive”. As for `CCC1(c2ccc(N)cc2)CCC(=O)NC1=O` (stereo not given), the entry is “inactive”; as for `OC(c1ccc(Cl)cc1)(c1cncnc1)c1ccccc1Cl` (stereo not given), “inactive”; as for `CNC(=O)CSP(=S)(OC)OC`, “inactive”.

On to `Brc1ccc(Br)cc1`, for which the Potency result was “inactive”.

With `COC(=O)Nc1nc2ccccc2[nH]1`, the Potency result was “inactive”. As for `CC(C)COC(=O)c1ccccc1C(=O)OCC(C)C`, the entry is “inactive”.

For the compound `CCOP(=S)(OCC)SCn1c(=O)oc2cc(Cl)ccc21`, the Potency entry is “inactive”.

For `CCOS(=O)(=O)OCC`, the Potency entry is “inactive”. Consider `CCC(=O)Nc1ccc(Cl)c(Cl)c1`, for which the Potency entry was “inactive”. With `ClCc1ccccn1` the entry was “inactive”.

Consider `CCC[CH2][Sn]([Cl])([CH2]CCC)[CH2]CCC`, for which the Potency is 546 nM (active) and 545 nM (active). `COP(=O)(NC(C)=O)SC` (stereo not given): the Potency entry was “inactive”.

On to `Oc1ccc(Cl)cc1Cc1ccccc1`, for which the Potency result is “inactive”.

`CCCCOCCOC(C)=O`: the Potency entry was “inactive”. `O=[N+]([O-])c1ccc(Nc2ccccc2)cc1`: the Potency was 48.9 µM (active).

With `CCOP(=S)(OCC)SCSC(C)(C)C`, the Potency result is “inactive”. Turning to `CC(C)(c1ccc(OCC2CO2)cc1)c1ccc(OCC2CO2)cc1` (stereo not given), the Potency entry is “inactive”. For the compound `Nc1ccc2ccccc2c1`, the Potency entry was “inactive”. `Clc1ccccc1-c1nnc(-c2ccccc2Cl)nn1`: the Potency entry was “inactive”. With `O=P(OCCCl)(OCCCl)OCCCl` the entry was “inactive”; with `CC(C)CON=O`, “inactive”. For `C[C@]12CC[C@H]3[C@@H](CCC4=CC(=O)CC[C@@H]43)[C@@H]1CC[C@@H]2O`, the Potency entry was “inactive”. As for `CS(=O)(=O)NC(=O)c1cc(Oc2ccc(C(F)(F)F)cc2Cl)ccc1[N+](=O)[O-]`, the entry is “inactive”; as for `O=C1CCCO1`, “inactive”; as for `O=NN(c1ccccc1)c1ccccc1`, “inactive”. With `CCOC(=O)c1ccccc1N` the entry was “inactive”. With `C[N+](C)(C)CC(=O)O`, the Potency entry was “inactive”. As for `O=S(=O)(O)C(F)(F)C(F)(F)C(F)(F)C(F)(F)C(F)(F)C(F)(F)C(F)(F)C(F)(F)F`, the entry is “inactive”; as for `CCN(CC)C(=O)C(C)Oc1cccc2ccccc12` (stereo not given), “inactive”. As for `N#Cc1cccnc1`, the entry is “inactive”. As for `[Cl-].[Cl-].[Cl-].[Fe+3]`, the entry is “inactive”.
